Records with an inconclusive call do not appear. Calls of active or inactive are those of the source. The call rests on the fitted dose curve; in most records, active means well fitted inhibition curve with a large enough effect; inconclusive means small, poorly fitted or top-dose-only effect; inactive means flat fitted curve, though single readings scatter.
Test: P-glycoprotein substrates identified in KB-8-5-11 adenocarcinoma cell line, qHTS therapeutic library screen (AID 1346987); further: nearly all actives have a fitted effect of over 65% in size
Conditions: KB-8-5-11 (P-gp overexpressing) viability, CellTiter-Glo, 72 h; series mostly up to 44.5 µM; activity change, negative = cytotoxicity: at the top concentration
Source text: The ATP-binding cassette transporters P-glycoprotein (P-gp) is known to limit brain penetration of many chemotherapy drugs. […] As such, we developed a high-throughput screen (HTS) to identify substrates of P-gp from a series of chemical libraries including the National Center for Advancing Translational Sciences Pharmaceutical Collection NPC, 2,816 compounds), testing a total of 10,804 compounds, most of which have known mechanisms of action. We used the CellTiter-Glo viability assay to test library compounds against the parental KB-3-1 human cervical adenocarcinoma cell line and the colchicine-selected sub-line KB-8-5-11 that over-expresses P-gp. KB-8-5-11 cells were also tested in the presence of a P-gp inhibitor (tariquidar) to assess reversability of transporter-mediated resistance. Of the tested compounds, a total of 90 P-gp substrates were identified including 55 newly identified P-gp substrates. Substrates were confirmed using an orthogonal killing assay against HEK-293 cells transfected with P-gp. As exemplars, we confirmed that […] (cyclin-dependent kinase inhibitor); AT9283, (Janus kinase 2/3 inhibitor); ispinesib (kinesin spindle protein inhibitor); gedatolisib (PKI-587, phosphoinositide 3-kinase/mammalian target of rampamycin inhibitor); GSK-690693 (AKT inhibitor); and KW-2478 (heat shock protein 90 inhibitor) were substrates , and direct ATPase stimulation was assessed. ABCG2 was also found to confer high levels of resistance to AT9283, GSK-690693 and gedatolisib, while ispinesib, AT7519 and KW-2478 were weaker substrates.
The HeLa derivative cell line, KB-3-1, and its colchicine-selected, P-gp-overexpressing subline, KB-8-5-11 were maintained in DMEM with 10% FCS and Pen/Strep with glutamine at 37 degree C in 5% CO2. For KB-8-5-11 cells, colchicine was added to the medium at a concentration of 100 ng/mL. HEK-293 cells transfected with empty vector (pcDNA) or vector containing human ABCB1 (MDR-19) or ABCG2 (R-5) have been described previously (Robey, Lin, Qiu, Chan & Bates, 2011) and were maintained in EMEM supplemented with 10% FCS, Pen/Strep and glutamine with 2 mg/ml G418 to select for the expression of the transporter. Cultures were confirmed to be free of mycoplasma infection using the MycoAlert Mycoplasma Detection Kit (Lonza, Walkersville, MD). For the screen, assay medium was identical to culture medium except for KB-8-5-11 where colchicine was excluded from the medium.
All cell lines were plated into 1536-well plates at 500 cells/well in 5 uL media. Compounds were then pinned in dose-response using a 1536-head pin tool (Kalypsis, San Diego, CA) and plates were incubated at 37 degree C in 5% CO2 for an additional 72 h. CellTiter-Glo reagent (Promega) was dispensed into the wells, incubated for 5 min and luminescence was read on a ViewLux instrument (Perkin-Elmer). Cytotoxic compounds were defined as those that yielded a curve class of -1.1, -1.2, -2.1, -2.2, -2.3, or -2.4, a maximum response of >50% and an AC50 of < 10 uM. Cherry-picked hits from screening analysis were tested with both the KB pair of cell lines, and the pcDNA (empty vector control) and MDR-19 (P-gp overexpressing) pair were tested, in the absence and presence of tariquidar.
On the % scale 0 is the no-effect control and ±100 the full control effect; potency means the concentration at half of the fitted maximal effect.

| SMILES | activity change, negative = cytotoxicity | outcome | Potency |
| --- | --- | --- | --- |
| OCCc1ccccc1 | 10.2% (inactive) | – | – |
| COc1cc(NS(=O)(=O)c2ccc(N)cc2)nc(C)n1 | – | inactive | – |
| CCN1CCN(C(=O)N[C@@H](C(=O)N[C@@H]2C(=O)N3[C@@H]2SC(C)(C)[C@H]3C(=O)O)c2ccccc2)C(=O)C1=O | -4.31% (inactive) | – | – |
| Cc1cc(OCCOCC[N+](C)(C)Cc2ccccc2)ccc1C(C)(C)CC(C)(C)C | -8.98% (inactive) | – | – |
| CO[C@@H]1[C@@H](O[C@@H]2O[C@H](C)[C@@H](O[C@H]3C[C@@](C)(O)[C@@H](O)[C@H](C)O3)[C@H](N(C)C)[C@H]2O)[C@@H](CC=O)C[C@@H](C)[C@@H](O[C@@H]2CC[C@H](N(C)C)[C@@H](C)O2)/C=C/C=C/C[C@@H](C)OC(=O)C[C@H]1OC(C)=O | 2.42% (inactive) | – | – |
| CCCCCOc1ccc(C2SC(=O)NC2=O)cc1OCC (stereo not given) | 5.23% (inactive) | – | – |
| Nc1nnnn1-c1ccccc1 | -10.9% (inactive) | – | – |
| CCC(C(=O)NC(=O)NC(C)=O)c1ccccc1 (stereo not given) | 9.66% (inactive) | – | – |
| C[N+](C)(CCOc1ccccc1)Cc1cccs1 | -2.15% (inactive) | – | – |
| CCCCC(CC)COC(=O)c1ccccc1C(=O)O (stereo not given) | 6.76% [at 93.4 µM] (inactive) | – | – |
| Nc1c2ccccc2nc2ccccc12 | – | – | 13 µM (active) |
| CC(NCCC(c1ccccc1)c1ccccc1)c1ccccc1 (stereo not given) | – | – | 16.4 µM (active) |
| O=C(CCCCC(=O)Nc1c(I)cc(I)c(C(=O)O)c1I)Nc1c(I)cc(I)c(C(=O)O)c1I | -0.372% (inactive) | – | – |
| CO[C@]1(NC(=O)CSC(F)F)C(=O)N2C(C(=O)O)=C(CSc3nnnn3CCO)CO[C@H]21 | 8.54% (inactive) | – | – |
| O=C(Oc1ccccc1)c1ccccc1O | 19.5% (inactive) | – | – |
| CC(=O)Nc1ccc(S(=O)(=O)Nc2cc(C)on2)cc1 | -2.58% (inactive) | – | – |
| O=C(OCC(COC(=O)c1cccnc1)(COC(=O)c1cccnc1)COC(=O)c1cccnc1)c1cccnc1 | -3.48% (inactive) | – | – |
| CCCCC(O)/C=C(C)/C=C/C=C/C(=O)N1CCCC1=O (stereo not given) | – | inactive | – |
| CC(=O)O[C@@H]1C(=O)O[C@@H]2[C@H]1OC(=O)[C@@H]2OC(C)=O | – | inactive | – |
| O=C(CCCCCCCCC#CI)Oc1ccccc1 | – | inactive | – |

| SMILES | activity change, negative = cytotoxicity | outcome | Potency |
| --- | --- | --- | --- |
| Nc1cccc2c(N)cccc12 | 11.7% [at 93.4 µM] (inactive) | – | – |
| CC(=O)N(CC(O)CO)c1c(I)c(C(=O)NCCO)c(I)c(C(=O)NCC(O)CO)c1I (stereo not given) | 12.4% (inactive) | – | – |
| CC[N+](CC)(CC)CCOC(=O)C(C1CCCC1)C1CCCC1 | -3.14% (inactive) | – | – |
| O=S(=O)(O)c1ccc2nc(-c3ccccc3)[nH]c2c1 | -14.9% (inactive) | – | – |
| O=C(c1ccccc1)c1ccccc1 | 4.93% (inactive) | – | – |
| OC[C@]1(O)OC[C@@H](O)[C@H](O)[C@@H]1O | 4.85% (inactive) | – | – |
| O=C1NC2CCCCN2C12CCN(CCCN1c3ccccc3CCc3ccc(Cl)cc31)CC2 (stereo not given) | – | – | 16.4 µM (active) |
| O=C(NN1CCCC1)NS(=O)(=O)c1ccc(Cl)cc1 | 4.15% (inactive) | – | – |
| C1=CC2C3C=CC(C3)C2C1 (stereo not given) | 8.73% [at 93.4 µM] (inactive) | – | – |
| CC(=O)CC/C=C(\C)CC/C=C(\C)CC/C=C(\C)CCC=C(C)C | 1.79% (inactive) | – | – |
| COC(=O)C1=CO[C@@H](O)[C@@H]2C(CO)=CC[C@H]12 | -14.6% (inactive) | – | – |
| O=[N+]([O-])c1nccn1CO[C@@H](CO)[C@H](O)CO | – | inactive | – |
| CN1C(CSCC(F)(F)F)Nc2cc(Cl)c(S(N)(=O)=O)cc2S1(=O)=O (stereo not given) | 0.353% (inactive) | – | – |
| N[C@@H](Cn1ccc(=O)c(O)c1)C(=O)O | – | inactive [at 5.11 µM] | – |
| CC(=O)N[C@@H](CCC(N)=O)C(=O)O | 1.06% (inactive) | – | – |
| Cc1nc([N+](=O)[O-])cn1-c1ccc([N+](=O)[O-])cc1 | 7.55% (inactive) | – | – |
| CCCCCCCCCCCCCCCC[N+](C)(C)Cc1ccccc1 | -21.2% (inactive) | – | – |
| C[N+](C)(C)CCO | – | – | inactive |
| CO[C@@H]1[C@@H](OC)[C@H](C)[C@@](O)(CC(=O)O)O[C@H]1[C@H](C)[C@H]1O[C@@]2(CC[C@@](C)([C@H]3CC[C@@](C)([C@@H]4O[C@@H]([C@H]5O[C@](C)(O)[C@H](C)C[C@@H]5C)C[C@@H]4OC4C[C@H](OC)[C@@H](OC)[C@H](C)O4)O3)O2)C[C@H](O)[C@H]1C (stereo not given in full) | – | – | 8.2 µM (active) |
| CSc1ccc(/C=C2/C(C)=C(CC(=O)O)c3cc(F)ccc32)cc1 | -3.92% (inactive) | – | – |

Source: PubChem BioAssay (NCATS)
